Results reported in PubChem BioAssay (NCATS).
Records with an inconclusive call do not appear. Entries that show only a call come without a potency. The source made the active and inactive calls. Calls follow the shape of the dose curve; as a rule, active = well fitted cell-killing curve with a large enough effect; inconclusive = small, poorly fitted or top-dose-only effect, or effect the other way; inactive = no such curve, though single readings can be large or run the other way.

Test: Quantitative High-Throughput drug screen in 47 multiple myeloma cell lines against the NCATS MIPE library collection: JIM1_ECACC cell viability assay (AID 1918964)
Conditions: JIM1 myeloma viability, CellTiter-Glo ATP luminescence, 48 h; series mostly up to 45.8 µM
Description: PI: Beverly A. Mock Ph.D.
Laboratory of Cancer Biology and Genetics,
Center for Cancer Research, National Cancer Institute,
National Institute of Health, Bethesda, Maryland
Drug resistance and disease progression are common in multiple myeloma (MM) patients, underscoring the need for new therapeutic combinations. […] We hypothesized that effective combinations would reduce MYC expression and enhance p16 activity. […] These preclinical data identify potentially useful drug combinations for evaluation in drug-resistant MM and reveal potential mechanisms of combined drug sensitivity.
Described herein is the primary MIPE qHTS used to cherrypick compounds. Validated compounds were then further tested for potential synergistic activiy.
[1] Peat TJ, Gaikwad SM, Dubois W, Gyabaah-Kessie N, Zhang S, Gorjifard S, Phyo Z, Andres M, Hughitt VK, Simpson RM, Miller MA, Girvin AT, Taylor A, Williams D, D'Antonio N, Zhang Y, Rajagopalan A, Flietner E, Wilson K, Zhang X, Shinn P, Klumpp-Thomas C, McKnight C, Itkin Z, Chen L, Kazandijian D, Zhang J, Michalowski AM, Simmons JK, Keats J, Thomas CJ, Mock BA. Drug combinations identified by high-throughput screening promote cell cycle transition and upregulate Smad pathways in myeloma. Cancer Lett. 2023 Aug 1;568:216284. doi: 10.1016/j.canlet.2023.216284. Epub 2023 Jun 24. PMID: 37356470; PMCID: PMC10408729.
SEQUENCE No. (e.g., 1, 2, 3, etc.); […] (e.g., Cells, Incubation, Reagent, etc.); VALUE and DESCRIPTION.
1; Cells; 5 uL; white, solid bottom 1536-well Greiner assay plate.
2; Compounds; 23 nL; Kalypsis pin tool (Wako USA) equipped with a 1536-well pin head to transfer to the assay plates.
3; Incubation; 48 hours; 37C incubation.
4; Reagent;5uL; CellTiter Glo (Promega).
5; Detector; 425V; Luminescence; Viewlux PerkinElmer.
NOTES (numbers refer to Sequence numbers above)
1. The cell-based screening methods employed in this study were like those previously published. Briefly, the corresponding myeloma cell lines were screened in 1,536-well plates with 500 cells, 5-uL per well for inhibition of cell viability (assessed by measuring ATP levels with CellTiterGlo).
2. NCATS MIPE 4.0 library of approved and investigational drugs were added using the Kalypsis pin tool. Wells treated with DMSO only for 100% viability and media only wells for 0% viability were used as controls.
3. The assay plates were covered and incubated for 48 hours in a 37C, 5% CO2 incubator with controlled humidity.
4. After 48 hours, CellTilter-GloTM luminescent substrate mix (Promega) reagent was added to the assay plate and plates we incubated for 5 min at room temperature.
5. Signal was measured as median relative luminescence units on a ViewLux (PerkinElmer) multiplate reader.
[1] Heske CM, Davis MI, Baumgart JT, Wilson K, Gormally MV, Chen L, Zhang X, Ceribelli M, Duveau DY, Guha R, Ferrer M, Arnaldez FI, Ji J, Tran HL, Zhang Y, Mendoza A, Helman LJ, Thomas CJ. Matrix Screen Identifies Synergistic Combination of PARP Inhibitors and Nicotinamide Phosphoribosyltransferase (NAMPT) Inhibitors in Ewing Sarcoma. Clin Cancer Res. 2017 Dec 1;23(23):7301-7311. doi: 10.1158/1078-0432.CCR-17-1121. Epub 2017 Sep 12. PMID: 28899971; PMCID: PMC6636827.
Potency is read from the fitted curve at half-maximal effect.

| SMILES | Potency |
| --- | --- |
| CN1CCN(C(=O)O[C@H]2c3nccnc3C(=O)N2c2ccc(Cl)cn2)CC1 | inactive |
| Cn1cc(C2=C(c3cn(C4CCN(Cc5ccccn5)CC4)c4ccccc34)C(=O)NC2=O)c2ccccc21 | 1320 nM (active) |
| CC1=C2C[C@@H]3[C@@H](CC=C4C[C@@H](O)CC[C@@]43C)[C@@H]2CC[C@]12O[C@H]1C[C@H](C)CN[C@H]1[C@H]2C | inactive |
| O=C1CC[C@@]2(O)[C@H]3Cc4ccc(O)c5c4[C@@]2(CCN3CC2CC2)[C@H]1O5 | inactive |
| C[C@@H]1O[C@@H](O[C@H]2C[C@@H](O)[C@]3(CO)[C@H]4[C@H](O)C[C@]5(C)[C@@H](C6=CC(=O)OC6)CC[C@]5(O)[C@@H]4CC[C@]3(O)C2)[C@H](O)[C@H](O)[C@H]1O | 13.2 nM (active) |
| CCCC(C)(COC(N)=O)COC(=O)NC(C)C (configuration not stated) | inactive |
| C[C@@H]1[C@@H](CC(C[C@H]2O[C@@H]3O[C@]4(C)CC[C@@H]5[C@H](C)CC[C@@H]([C@H]2C)[C@@]35OO4)C[S+](=O)([O-])c2ccc(COC(=O)N(C)C)cc2)O[C@@H]2O[C@]3(C)CC[C@H]4[C@H](C)CC[C@@H]1[C@@]24OO3 (some centres not stated) | 66.2 nM (active) |
| CC(C)CC(N(C)C)C1(c2ccc(Cl)cc2)CCC1 (configuration not stated) | inactive |
| COC[C@H]1OC(=O)c2coc3c2[C@@]1(C)C1=C(C3=O)C2CCC(=O)[C@@]2(C)C[C@H]1OC(C)=O (some centres not stated) | 8330 nM (active) |
| O=C(O)C(=O)c1cn(Cc2ccccc2)c2ccc(-c3ccc(OC(F)(F)F)cc3)cc12 | inactive |
| CC(O)(CS(=O)(=O)c1ccc(F)cc1)C(=O)Nc1ccc(C#N)c(C(F)(F)F)c1 (configuration not stated) | 4180 nM (active) |
| COc1ccc(C(CN(C)C)C2(O)CCCCC2)cc1 (configuration not stated) | inactive |
| CN(C)[C@@H]1C(=O)C(C(N)=O)=C(O)[C@@]2(O)C(=O)C3=C(O)c4c(O)cccc4[C@@](C)(O)[C@H]3C[C@@H]12 | inactive |
| C=C(C)[C@H]1Cc2c(ccc3c2O[C@@H]2COc4cc(OC)c(OC)cc4[C@@H]2C3=O)O1 | 418 nM (active) |
| N[C@@H](Cc1ccc(N(CCCl)CCCl)cc1)C(=O)O | 10500 nM (active) |
| Fc1ccc(C(OCCN2CCN(CCCc3ccccc3)CC2)c2ccc(F)cc2)cc1 | inactive |
| CNCC(O)c1ccc(O)cc1 (configuration not stated) | inactive |
